Tau fluor counter – Counterscreen qHTS for Inhibitors of Tau Fibril Formation, Fluorescence Polarization. tau K18 P301L Alexa594 fluorescence, heparin fibrillization. Potency, µM (highest dose often 57.7 µM), for the others: at the top dose activity change, negative = decrease. hit rate 0.93% among 280,000. AID 1463, 2008; also: nearly all actives have a fitted effect of over 55% in size
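Human K18 P301L tau (15 uM unlabeled plus 0.24 uM Alexa 594-labeled, final) in 100 mM sodium acetate pH 7 was mixed with compound and 20 uM heparin and incubated 6 hr at 37 C.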
KDM4E inh – qHTS Assay for Inhibitors of Human Jumonji Domain Containing 2E (JMJD2E). JMJD2E catalytic domain, FDH-coupled NADH fluorescence (FDH is formaldehyde dehydrogenase). hit rate 1.6% among 230,000. Potency, µM (highest dose often 57.1 µM), for the others: top-dose activity change, negative = inhibition, most hits filed as inhibitors. Lysine-specific demethylase 4E (Homo sapiens), B2RXH2; active = well fitted inhibition curve with a large enough effect, not every such curve was filed as active; inconclusive = small, poorly fitted or top-dose-only effect, or another doubt; inactive = no such curve, though single readings can be large or run the other way;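 also: 0% = wells with enzyme and -100% = buffer wells without enzyme; nearly all actives have a fitted effect of over 50% in size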
Target sequence (B2RXH2 1-337 limits assumed): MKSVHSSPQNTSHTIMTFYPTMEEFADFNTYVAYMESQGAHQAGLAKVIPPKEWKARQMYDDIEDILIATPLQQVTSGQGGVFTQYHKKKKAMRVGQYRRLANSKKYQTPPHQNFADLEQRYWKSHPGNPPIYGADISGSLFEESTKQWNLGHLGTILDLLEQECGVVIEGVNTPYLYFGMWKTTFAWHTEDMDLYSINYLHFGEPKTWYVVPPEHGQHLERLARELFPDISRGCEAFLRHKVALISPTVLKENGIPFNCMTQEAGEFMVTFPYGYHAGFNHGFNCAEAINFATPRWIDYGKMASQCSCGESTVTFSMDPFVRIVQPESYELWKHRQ
Tau ThT inhib – qHTS for Inhibitors of Tau Fibril Formation, Thioflavin T Binding; Microtubule-associated protein tau (Homo sapiens), P10636; recombinant tau K18 P301L (four-repeat tau fragment), heparin-induced fibrillization, ThT fluorescence; Potency, µM (doses to about 57.4 µM), inactives show top-dose activity, negative = inhibition, hits mostly inhibitors; hit rate 2.1% among 270,000; AID 1460, 2008; also: nearly all actives have a fitted effect of over 55% in size
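Heparin-induced fibrillization of the P301L-mutant K18 repeat-domain fragment of human tau was followed by ThT binding in quantitative high-throughput format.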
Tau FP inhib – qHTS for Inhibitors of Tau Fibril Formation, Fluorescence Polarization. K18 P301L tau heparin fibrillization, Alexa594 FP, 6 h. Potency, µM (doses to about 57.7 µM), for the others: at the highest dose activity, negative = inhibition, hits mostly inhibitors. hit rate 0.39% among 280,000; also: nearly all actives have a fitted effect of over 55% in size
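Recombinant K18 P301L […], labeled with Alexa 594 at 0.24 uM over 15 uM unlabeled; heparin inducer 20 uM final; 37 C, 6 hr; FP endpoint.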
HPGD inh – qHTS Assay for Inhibitors of HPGD (15-Hydroxyprostaglandin Dehydrogenase) | 15-hydroxyprostaglandin dehydrogenase [NAD(+)] (Homo sapiens), P15428 | purified HPGD, NADH fluorescence kinetic, PGE2 substrate | Potency, µM, without a hit: at the top dose activity change, negative = inhibition, hits mostly inhibitors | hit rate 4.3% among 150,000; active = well fitted inhibition curve with a large enough effect, not every such curve was filed as active; inconclusive = small, poorly fitted or top-dose-only effect, or another doubt; inactive = no such curve, though single readings can be large or run the other way
Target sequence (P15428 whole entry, looked up): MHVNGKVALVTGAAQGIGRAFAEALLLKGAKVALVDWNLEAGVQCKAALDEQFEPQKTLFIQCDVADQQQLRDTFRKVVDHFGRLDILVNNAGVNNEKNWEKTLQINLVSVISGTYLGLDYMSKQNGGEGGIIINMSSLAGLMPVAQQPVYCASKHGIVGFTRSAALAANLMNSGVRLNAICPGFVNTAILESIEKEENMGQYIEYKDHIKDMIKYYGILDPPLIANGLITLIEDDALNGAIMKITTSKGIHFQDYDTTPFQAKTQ
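NADH formation kinetics: reaction with 30 uM PGE2 and 1 mM NAD+ (final), 20 nM enzyme, Tris-HCl pH 8 with Tween 20, after 15 min compound preincubation at room temperature. Fluorescence change, last versus first of five reads.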
ALDH1A1 block – qHTS Assay for Inhibitors of Aldehyde Dehydrogenase 1 (ALDH1A1). Purified ALDH1A1, NADH fluorescence, propionaldehyde substrate. Potency, µM (series often up to 75.3 µM), for inactives: at the top dose activity, negative = inhibition, usual class: inhibitors. hit rate 7.3% among 220,000; active = well fitted inhibition curve with a large enough effect, not every such curve was filed as active; inconclusive = small, poorly fitted or top-dose-only effect, or another doubt; inactive = no such curve, though single readings can be large or run the other way;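 also: plate controls were no enzyme wells and a reference inhibitor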
* = called active by the depositor; u = inconclusive; x = no result shown; ! = a repeat was not active; [ ] = remark or other dose. An excerpt weighted towards active compounds, which were near 9.9% of everything screened. Unless noted, calls follow the shape of the dose curve; as a rule, active = well fitted curve in the direction sought with a large enough effect; inconclusive = small, poorly fitted or top-dose-only effect, or another doubt; inactive = no such curve, though single readings can be large; an effect the other way counts as inactive or inconclusive. Unless noted, % is scaled to controls: 0 for no effect and ±100 for the full control effect; potency is read from the fitted curve at half-maximal effect.

SMILES	Tau fluor counter	KDM4E inh	Tau ThT inhib	Tau FP inhib	HPGD inh	ALDH1A1 block
O=C(NCc1ccc2c(c1)OCO2)c1cc2c(s1)CSC2	-23%	-21%	u	-13%	-23%	u
COC(=O)CN1C(=O)C(C)(C)c2cc(S(=O)(=O)Nc3ccc(Br)cc3F)ccc21	-13%	x	3%	-7%	x	x
CC(=O)/C(=C\c1ccccc1F)C(=O)c1ccccc1	x	x	x	x	-10%	1%[13.5 µM]
Cc1ccc(-c2nc3sccn3c2Nc2ccccc2C)cc1	u	x	-11%	13%	x	x
CCCN(CCC)CC(O)Cn1cc(/C=C/C(=O)c2ccc(C)cc2)c2ccccc21 (stereo not given)	u	x	18µM*	-12%	x	x
CC1(C)SC(=Nc2ccccc2)N(S(=O)(=O)c2ccccc2)C1=O	-2%	16%	-4%	-3%	-2%	9%
O=C(COC(=O)[C@@H]1CC(O)CN1S(=O)(=O)c1ccc2c(c1)OCCO2)NCc1ccc(F)cc1 (stereo not given in full)	-7%	8%	-4%	-11%	x	-11%
O=C1Nc2ccccc2C(O)(C(=O)NCc2ccco2)N1c1ccc(Cl)c(Cl)c1 (stereo not given)	2%	3%	5%	-15%	-22%	25µM*
Nc1ccccc1C(=O)/C=C/c1ccccc1	-6%	-3%	u	4%	-9%	8%
O=C(NCc1ccco1)c1cnccn1	6%	-14%	-3%	-6%	-17%	28µM*
C[C@@](N)(C(=O)O)[C@@H]1C[C@@H]1C(=O)O	-7%	x	3%	1%	x	2%
Cc1cccc(OC(=O)C2C(c3ccccc3)C(C(=O)O)C2c2ccccc2)c1 (stereo not given)	2%	-10%	-1%	9%	0%	u
Cc1nc2ccc(Cl)cn2c1C(=O)NN	-10%	6%	-11%	-8%	x	2µM*
Cc1ccc(CNC(=O)COc2ccc(C(=O)c3ccc(F)cc3)cc2)cc1	-7%	3%	3%	-10%	40µM*	u
COc1ccc(-c2nc(C#N)c(NCCCn3ccnc3)o2)cc1OC	-12%	u	-10%	8%	u	u
COc1ccc(N2CCN(c3nc4ccc(C)cc4n4nnnc34)CC2)cc1	-19%	x	u	u	x	x
O=c1nc2s/c(=C\c3ccc(-c4ccccc4[N+](=O)[O-])o3)c(=O)n2nc1-c1ccccc1	u	8%	7.1µM*	u	7.9µM*	u
O=C(Nc1cccc(N=Cc2cc(Br)cc(Br)c2O)c1)c1ccco1	-22%	-10%	14µM*	u	-12%	0%
Cc1cc(C(C)(C)C)cc(CNC2CCCCC2)c1O	x	x	x	x	-3%	17%[13.5 µM]
Cc1cccc(NC(=O)CCCN2C(=O)c3ccccc3C2=O)n1	-4%	2%	-10%	-2%	-6%	-1%
CN1C(=O)/C(=C/c2ccccc2OCc2cccc(F)c2)NC1=S	-18%	1%	-1%	u	4.5µM*	-12%
COc1ccc(C2C=C(Nc3ccccc3)C(=O)N2c2ccccc2)cc1OC (stereo not given)	-25%	u	13µM*	u	u	u
COc1ccccc1-c1ccc(NC2CCCC2)nn1	0%	-16%	-8%	-5%	6.3µM*	0%
CN(C)S(=O)(=O)c1cccc(C(=O)Nc2ccccc2[N+](=O)[O-])c1	-24%	5%	-17%	12%	40µM*	u
CCOCCn1c(SCCCc2ccccc2)nc2c1c(=O)[nH]c(=O)n2C	-5%	-2%	-13%	3%	-4%	-3%
SMILES	Tau fluor counter	KDM4E inh	Tau ThT inhib	Tau FP inhib	HPGD inh	ALDH1A1 block
COc1ccc(OC)c(C(=O)CSc2nc3cccnc3n2C)c1	0%	1%	-3%	2%	-13%	22µM*
Cc1ccc(-c2nc(NC(=O)c3nn(C)cc3[N+](=O)[O-])sc2C)cc1	u	0%	-16%	-8%	-5%	6%
COc1ccc(Br)cc1CNC(=O)CSc1cc(=O)n(C)c2ccccc12	-2%	x	5%	7%	x	x
C=CCN1C=C2C(=O)C(C)(OC(=O)CCC(=O)OC)C(=O)C(Br)=C2C=C1c1ccc(OC)cc1 (stereo not given)	-8%[11.6 µM]	7.9µM*	14µM*!	u	-10%	u
O=C1C(c2ccccc2)SC(=Nc2ccccc2)N1S(=O)(=O)c1ccccc1 (stereo not given)	-11%	-29%	-12%	-9%	14µM*	3.2µM*
Cc1csc2nc(COC(=O)c3ccccc3NC(=O)c3ccc(C(C)(C)C)cc3)cc(=O)n12	-2%	x	3%	3%	x	x
COc1ccc(C(=O)/C=C(\C)Nc2ccc3c(c2)OCO3)cc1	u	2%	13µM*	6%	-10%	u
COc1ccc(Cl)cc1NC(=O)c1cc2nc(-c3ccc4c(c3)OCO4)cc(C(F)(F)F)n2n1	-5%	x	-12%	-6%	x	x
N#CC(c1ccccc1)c1ccc2c(C(F)(F)F)cc(C(F)(F)F)nc2n1 (stereo not given)	u	-1%	u	u	-11%	22µM*
COc1ccccc1C(CCN(Cc1cccs1)C(C)=O)c1ccco1 (stereo not given)	-6%	5%	u	-4%	x	8.9µM*
COc1ccc(S(=O)(=O)c2cn(C)c3ccc(C)cc3c2=O)cc1	-4%	x	-6%	-6%	x	x
O=C(NCCOCCOCCNC(=O)c1ccccc1)c1ccccc1	3%	16%	3%	4%	x	-11%
CN(C)c1ccc(/C=C/C(=O)c2cccnc2)cc1	u	-4%	5µM*	4%	x	x
Cc1ccc(CSCc2ccc(C(=O)NC3CCCC3)o2)cc1	-14%	4%	u	3%	x	22µM*
O=C(CCSc1ccccc1)NC1CCCC1	-6%	-6%	-5%	-2%	14µM*	-4%
CCNc1c([N+](=O)[O-])c(=O)oc2ccccc12	-6%	-24%	-6%	-2%	x	18µM*
CCN1C(=O)c2cccc3c(S(=O)(=O)Nc4c(C)n(C)n(-c5ccccc5)c4=O)ccc1c23	6%	3%	-2%	9%	-10%	14µM*
O=C(NCCCN1CCOCC1)c1cc2ccccc2o1	-3%	-3%	-12%	-1%	-1%	4%
CCN(CC)C(=O)CSc1nc2cc3c(cc2c(=O)n1Cc1ccco1)OCO3	1%	-9%	7%	-3%	x	0.89µM*
